Here are results for 9 compounds from PubChem BioAssay.

The source made the active and inactive calls.

Test [1] can be described thus: E. coli DRC41 culture turbidity changes, primary screen, E. coli filamentation inducer project, strain DRC41, OD650, 48 h (AID 1152).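 Note: E. coli MC1000 strain DRC41 lacking acrAB efflux pump and sulA.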 Particulars: E. coli DRC41 (acrAB sulA), higher = more signal, called active from +8 up or from −8 down.
Test [2] is described as follows: small-molecule binders of probe aLefty1, primary screen, biochemical, small-molecule microarray, 635/667 nm fluorescence (AID 1153).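 Note: score merges spot fluorescence with signal-to-noise ratio from the scanned slide images.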 The settings on record: higher = more signal.
A short description of test [3]: PSAC antagonists in infected red cells, primary screen, cell-based, P. falciparum Indochina, OD700, 1 h (AID 1154). The settings on record: P. falciparum Indochina infected RBC osmotic lysis, higher = more signal, called active from +8 up or from −8 down.
A short description of test [4]: PSAC antagonists in infected red cells, primary screen, cell-based, P. falciparum Indochina, OD700, 2 h (AID 1155).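 Note: lysis reports solute entry through the parasite surface anion channel PSAC; channel blockers reduce lysis of infected cells.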 Particulars: P. falciparum Indochina infected erythrocytes, osmotic lysis OD700; higher = more signal, called active from +8 up or from −8 down.
The nature of test [5]: osmotic lysis modulators in infected erythrocytes, primary screen, PSAC antagonist project, cell-based, P. falciparum Indochina, OD700, 3 h (AID 1156). The settings on record: higher = more signal, called active from +8 up or from −8 down.
Test [6] in a line: PSAC antagonists in infected red cells, primary screen, cell-based, P. falciparum Indochina, OD700, 18 h (AID 1157). Particulars: P. falciparum Indochina infected erythrocytes, osmotic lysis OD700, 18 h; higher = more signal, called active from +8 up or from −8 down.
The nature of test [7]: modulators of S6 phosphorylation in cells, primary screen, cell-based, A549, cytoblot, luminescence, serum-stimulated (AID 1158).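 Note: serum-stimulated A549 lung adenocarcinoma cells; signal is phosphorylated S6 detected by cytoblot immunostaining with HRP secondary.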 Particulars: A549 phospho-S6 cytoblot, 5 h, higher = more signal.
The target in test [8] is NADPH oxidase 2 (Homo sapiens) (UniProt P04839). The test is described as follows: NOX2-dependent H2O2 signal modulators, primary screen, NOX inhibitor project, cell-based, HEK293-NOX2, PMA-stimulated, Amplex Red fluorescence (AID 1159). Note: test concentration not given here. The settings on record: 45 min, higher = more signal, called active from +8 up or from −8 down.
Test [9] concerns the target NADPH oxidase 4 (Homo sapiens) (UniProt Q9NPH5). The test is described as follows: NOX4-dependent H2O2 signal modulators, primary screen, NOX inhibitor project, cell-based, HEK293-NOX4, tetracycline-induced, Amplex Red fluorescence (AID 1160). Particulars: 45 min, higher = more signal, called active from +8 up or from −8 down.
Test [10] addresses NADPH oxidase 5 (Homo sapiens) (UniProt Q96PH1). Put plainly: NOX5-dependent H2O2 signal modulators, primary screen, NOX inhibitor project, cell-based, HEK293-NOX5, Amplex Red fluorescence (AID 1161). Particulars: HEK293-NOX5, ionomycin, 45 min, higher = more signal.
Test [11] is described as follows: A549 cell viability effects, profiling panel, calcein-AM fluorescence, 48 h, basal (AID 1162). Note: test concentration not given here. The settings on record: higher = more signal.
Test [12] can be described thus: adipocyte viability effects, profiling panel, cell-based, 3T3-L1 adipocytes, calcein-AM fluorescence, 48 h, basal (AID 1163). Note: test concentration not given here. Particulars: 3T3-L1 adipocytes viability, higher = more signal.
Test [13] is described as follows: HepG2 cell viability effects, profiling panel, calcein-AM fluorescence, 48 h, basal (AID 1164). Note: test concentration not given here. Particulars: higher = more signal.
Test [14] in a line: MM1S cell viability effects, profiling panel, calcein-AM fluorescence, 48 h, basal (AID 1165).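 Note: viability of MM1S multiple myeloma cells under basal unstimulated conditions; test concentration not given here.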 The settings on record: higher = more signal.
The nature of test [15]: basal RPMI8226 viability, no added stimulus, profiling panel, cell-based, calcein-AM fluorescence, 48 h, PK04 Diversity Set (AID 1166).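 Note: cells grown under basal conditions without added stimulus; test concentration not given here.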 The settings on record: RPMI8226 myeloma viability, higher = more signal.
Test [16] is described as follows: basal HepG2 mitochondrial membrane potential changes, profiling panel, cell-based, JC-1 fluorescence, 24 h, 100 nL compound (AID 1167). Note: test concentration not given here. Particulars: higher = more signal.
A short description of test [17]: basal 3T3-L1 adipocyte mitochondrial potential changes, profiling panel, cell-based, JC-1 fluorescence, 3T3-L1 adipocytes, 24 h, 100 nL compound (AID 1168). Note: test concentration not given here. Particulars: JC-1 mitochondrial fluorescence, higher = more signal, called active from +8 up or from −8 down.
Test [18] can be described thus: basal RPMI8226 mitochondrial membrane potential changes, profiling panel, cell-based, JC-1 fluorescence, 24 h, 100 nL compound (AID 1169). Note: test concentration not given here. Particulars: RPMI8226 myeloma, JC-1 mitochondrial potential fluorescence, higher = more signal.
Test [19] is described as follows: basal MM1S mitochondrial membrane potential changes, profiling panel, cell-based, JC-1 fluorescence, 24 h, 100 nL compound (AID 1170). Note: test concentration not given here. Particulars: higher = more signal.
A short description of test [20]: A549 lung cancer cell viability effects, profiling panel, resazurin fluorescence, 24 h, PK04 Diversity Set (AID 1171). Note: test concentration not given here. The settings on record: higher = more signal, called active from +8 up or from −8 down.

Sequence of NADPH oxidase 2 (Homo sapiens) (P04839 whole entry, looked up): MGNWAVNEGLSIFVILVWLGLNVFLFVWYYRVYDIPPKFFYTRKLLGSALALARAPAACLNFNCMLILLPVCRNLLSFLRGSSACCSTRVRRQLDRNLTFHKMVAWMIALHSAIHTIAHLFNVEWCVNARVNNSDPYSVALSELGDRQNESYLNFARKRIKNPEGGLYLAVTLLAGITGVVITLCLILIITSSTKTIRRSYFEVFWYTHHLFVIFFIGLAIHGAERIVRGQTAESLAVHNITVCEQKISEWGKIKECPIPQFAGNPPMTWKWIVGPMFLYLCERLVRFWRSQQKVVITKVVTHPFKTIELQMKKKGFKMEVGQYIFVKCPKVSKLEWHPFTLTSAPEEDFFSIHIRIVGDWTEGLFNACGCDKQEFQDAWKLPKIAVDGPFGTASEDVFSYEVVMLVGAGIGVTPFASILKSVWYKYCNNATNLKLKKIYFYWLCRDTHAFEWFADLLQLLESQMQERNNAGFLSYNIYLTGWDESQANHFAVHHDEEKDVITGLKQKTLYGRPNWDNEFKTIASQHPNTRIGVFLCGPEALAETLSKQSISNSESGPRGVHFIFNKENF
Sequence of NADPH oxidase 4 (Homo sapiens) (Q9NPH5 whole entry, looked up): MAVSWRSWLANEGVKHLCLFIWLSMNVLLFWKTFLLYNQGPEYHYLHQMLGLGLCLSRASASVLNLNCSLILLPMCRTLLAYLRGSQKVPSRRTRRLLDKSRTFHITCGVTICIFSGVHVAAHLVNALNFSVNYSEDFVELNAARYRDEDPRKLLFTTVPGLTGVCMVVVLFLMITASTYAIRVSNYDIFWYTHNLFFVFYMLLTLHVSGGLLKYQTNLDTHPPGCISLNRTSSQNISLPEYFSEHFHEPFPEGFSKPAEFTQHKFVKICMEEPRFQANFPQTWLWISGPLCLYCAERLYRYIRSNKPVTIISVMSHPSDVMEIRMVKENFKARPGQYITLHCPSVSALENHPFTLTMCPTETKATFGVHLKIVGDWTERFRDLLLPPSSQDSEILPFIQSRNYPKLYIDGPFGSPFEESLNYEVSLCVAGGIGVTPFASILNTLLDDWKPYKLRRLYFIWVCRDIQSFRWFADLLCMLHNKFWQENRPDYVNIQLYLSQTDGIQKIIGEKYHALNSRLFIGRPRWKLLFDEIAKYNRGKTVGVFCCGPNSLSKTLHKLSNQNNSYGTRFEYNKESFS
Sequence of NADPH oxidase 5 (Homo sapiens) (Q96PH1 whole entry, looked up): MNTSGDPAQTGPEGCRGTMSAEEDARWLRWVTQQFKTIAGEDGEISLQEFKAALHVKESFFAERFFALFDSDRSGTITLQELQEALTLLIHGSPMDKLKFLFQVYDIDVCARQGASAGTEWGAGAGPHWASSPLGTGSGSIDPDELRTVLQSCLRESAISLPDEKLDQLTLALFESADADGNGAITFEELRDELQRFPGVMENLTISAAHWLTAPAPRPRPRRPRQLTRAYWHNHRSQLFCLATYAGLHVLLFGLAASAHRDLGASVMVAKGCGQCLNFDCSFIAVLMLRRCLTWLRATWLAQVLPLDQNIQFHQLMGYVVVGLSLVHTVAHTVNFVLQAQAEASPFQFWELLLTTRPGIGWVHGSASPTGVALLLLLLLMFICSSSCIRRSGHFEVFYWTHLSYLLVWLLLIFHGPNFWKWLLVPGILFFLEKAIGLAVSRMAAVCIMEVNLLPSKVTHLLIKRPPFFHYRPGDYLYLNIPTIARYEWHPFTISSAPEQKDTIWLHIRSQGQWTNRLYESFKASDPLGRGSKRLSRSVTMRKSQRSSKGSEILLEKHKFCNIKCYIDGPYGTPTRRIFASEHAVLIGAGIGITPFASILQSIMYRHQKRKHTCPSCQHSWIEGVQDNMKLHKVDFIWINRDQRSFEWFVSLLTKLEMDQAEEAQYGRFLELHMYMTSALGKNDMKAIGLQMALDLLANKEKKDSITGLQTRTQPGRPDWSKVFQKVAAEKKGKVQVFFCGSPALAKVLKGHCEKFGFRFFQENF

Turning to `CC(C)C(CO)N1C(=O)[C@@H]2[C@H]3C(=O)OCC=C[C@H]3OC23C=CCN(C(C)C)C(=O)[C@@H]13` (stereo not given in full), the z-score is 1.4 (inactive) in test [1]; -0.237 (inactive) in [3]; 0.139 (inactive) in test [4]; 0.333 (inactive) in test [5]; 0.649 (inactive) in test [6]; -0.1 in test [7]. The z-score in [8] was 0.834 (inactive); in test [9] it was 0.457 (inactive); in test [10] it was 1.23; in test [11], -0.368; in test [12] it was 0.877; in test [13] it was -0.185. Besides, the z-score is -0.181 in test [14]; 0.642 in test [15]; -0.304 in test [16]; 0.148 (inactive) in [17]; -0.0287 in test [18]; -0.0116 in [19]. For the same compound, in [20], the z-score was 0.711 (inactive). In [2], this compound registered a composite z-score of -0.146.

As to `COc1ccc([Si](C)(C)[C@@H]2[C@@H](CCO)O[C@]3(C(=O)N(Cc4ccc(N5C(=O)COc6ccccc65)cc4)c4ccccc43)[C@H]2C)cc1`, the z-score in test [1] is -0.163 (inactive); in test [3] it was 3.9 (inactive); in test [4], 3.84 (inactive); in test [5], 0.746 (inactive); in test [6], 2.39 (inactive); in [7], 0.866. In addition, the z-score in test [8] is 0.506 (inactive); in [9], 1.46 (inactive); in test [10] it was 1.38; in test [11] it was -1.54; in test [12], -0.0973; in test [13], -3.87. In addition, the z-score in test [14] was -2.41; in test [15], -3.72; in test [16], -0.917; in [17], -0.189 (inactive); in [18] it was -0.923; in test [19], -1.53. Besides, the z-score in [20] was -2.38 (inactive). This compound also showed a composite z-score in test [2] of 0.165.

As for `O=C1OCC=C[C@H]2OC34C=CCN(CCN5CCOCC5)C(=O)[C@H]3N(CCCO)C(=O)[C@@H]4[C@@H]12` (stereo not given in full), the z-score was 0.109 (inactive) in test [1]; 0.64 (inactive) in test [3]; -0.385 (inactive) in test [4]; 1.27 (inactive) in [5]; -1.19 (inactive) in test [6]; 1.08 in test [7]. Also, the z-score was 0.812 (inactive) in test [8]; -1.16 (inactive) in test [9]; 0.375 in test [10]; 0.74 in test [11]; 1.38 in test [12]; 0.811 in [13]. Further, the z-score is 1.11 in test [14]; -1.16 in test [15]; -0.326 in [16]; 0.584 (inactive) in [17]; 0.676 in test [18]; 0.57 in test [19]. Further, in test [20], the z-score was -1.38 (inactive). The compound further returned a composite z-score in [2] of -0.147.

For the compound `O=C(NCc1ccccc1)[C@@]1(Cc2ccccc2)N=C(c2ccc(OCCCO)cc2)O[C@H]1c1ccccc1`, the z-score in [1] is 0.179 (inactive); in test [3] it was 13.5 (active); in test [4] it was 2.11 (inactive); in [5], 1.5 (inactive); in test [6], 0.86 (inactive); in [7] it was -0.0312. In addition, the z-score in [8] was -1.28 (inactive); in [9], 0.98 (inactive); in test [10], 0.756; in test [11], -2.86; in test [12], 0.967; in test [13], -2.26. In addition, the z-score in [14] is -1.42; in [15], -3.32; in test [16], 1.19; in test [17], -0.357 (inactive); in test [18], -1.02; in test [19] it was -1.55. In addition, the z-score in test [20] was -0.331 (inactive). The compound further gave a composite z-score in test [2] of 0.609.

As for `[N-]=[N+]=Nc1ccccc1C[C@]1(C(=O)NCC(O)CO)N=C(c2ccc(OCCCO)cc2)O[C@H]1c1ccccc1N=[N+]=[N-]` (stereo not given in full), the z-score in test [1] is 0.394 (inactive); in [3], 29.2 (active); in [4], 29 (active); in [5], 0.581 (inactive); in test [6] it was 2.68 (inactive); in [7], 0.0471. Further, the z-score in [8] was -2.76 (inactive); in test [9], -0.295 (inactive); in [10] it was -1.67; in test [11] it was -1.04; in test [12], -0.676; in test [13] it was -1.12. Besides, the z-score in test [14] was -2.98; in test [15] it was -3.14; in test [16] it was -0.162; in test [17], 0.153 (inactive); in test [18] it was -1.19; in test [19] it was -1.3. Besides, the z-score in test [20] was -1.19 (inactive). In test [2], this compound returned a composite z-score of -0.0295.

For the compound `CC(C)(C)OC(=O)CC[C@@]1(C(N)=O)N=C(c2ccc(OCCCO)cc2)O[C@@H]1c1ccccc1`, the z-score in test [1] was -0.795 (inactive); in test [3] it was 5.46 (inactive); in [4], 0.431 (inactive); in [5] it was 0.726 (inactive); in test [6], 0.299 (inactive); in [7], -0.0683. Further, the z-score in [8] was -0.414 (inactive); in test [9] it was 0.492 (inactive); in test [10] it was -0.0961; in test [11], 0.298; in test [12], -0.0721; in test [13], 0.105. Moreover, the z-score in test [14] is 0.0092; in [15] it was 0.658; in [16], -0.318; in test [17] it was -0.191 (inactive); in [18], 0.919; in test [19] it was -0.0322. Besides, the z-score in test [20] is 0.293 (inactive). The compound further came in with a composite z-score in [2] of 0.345.

Turning to `C=CCNC(=O)[C@H]1[C@@H]2C(=O)O[C@@H](c3ccccc3)[C@@H](c3ccccc3)N2[C@@H](c2ccc(OCCO)cc2)[C@]12C(=O)N(C(=O)OCCOC)c1ccccc12`, the z-score in [1] is 0.159 (inactive); in test [3], 5.52 (inactive); in [4], 0.926 (inactive); in test [5] it was 1.22 (inactive); in [6], 0.759 (inactive); in [7], 0.182. For the same compound, the z-score is 2.35 (inactive) in [8]; 0.743 (inactive) in test [9]; -1.51 in test [10]; 0.111 in [11]; 1.47 in test [12]; -0.109 in test [13]. For the same compound, the z-score in [14] is -0.472; in [15], -2.66; in test [16], 1.34; in test [17], 0.131 (inactive); in test [18], -0.562; in test [19] it was 0.465. For the same compound, in test [20], the z-score is -0.918 (inactive). For the same compound, the composite z-score in test [2] worked out at 0.378.

Take `COC(=O)[C@@]1(Cc2ccc(OC)cc2)[C@H]2c3cc(C(=O)N4CCCC4)n(Cc4ccccc4)c3C[C@H]2CN1C(=O)c1ccccc1`: the z-score is -1.49 (inactive) in test [1]; 2.81 (inactive) in test [3]; 0.496 (inactive) in test [4]; 0.748 (inactive) in [5]; 0.69 (inactive) in [6]; -0.378 in test [7]. For the same compound, the z-score in test [8] is -0.0412 (inactive); in [9], -0.857 (inactive); in test [10] it was -3.04; in [11] it was -0.549; in test [12] it was 0.39; in [13], -0.331. Besides, the z-score was -1.63 in [14]; -2.12 in test [15]; 2.44 in test [16]; -1.07 (inactive) in test [17]; -0.933 in test [18]; -1.3 in [19]. Further, in test [20], the z-score was -2.5 (inactive). The same compound returned a composite z-score in [2] of 2.19.

Regarding `C=CCNC(=O)[C@@H]1[C@H]2C(=O)O[C@H](c3ccccc3)[C@H](c3ccccc3)N2[C@H](c2ccc(OCCO)cc2)[C@@]12C(=O)Nc1ccc(C#CCCO)cc12`, the z-score in [1] is -0.41 (inactive); in test [3], 7.17 (inactive); in test [4], 2.11 (inactive); in [5] it was 1.14 (inactive); in test [6], 0.812 (inactive); in [7], -0.344. Besides, the z-score is 1.67 (inactive) in test [8]; 0.442 (inactive) in [9]; 0.688 in test [10]; -1.11 in test [11]; 0.422 in test [12]; 1.27 in test [13]. Also, the z-score in test [14] was -0.563; in test [15] it was 0.256; in test [16], 1.1; in test [17] it was 0.0466 (inactive); in test [18] it was -0.591; in test [19], -0.183. In addition, the z-score in [20] was 0.344 (inactive). This compound gave a composite z-score in [2] of 0.656.
